Platelet DG rel = inhibitors of platelet dense granule secretion, primary screen, cell-based, MLPCN, human platelets; human platelet-rich plasma, SFLLRN dense granule ATP release, luminescence; inhibition, %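 (compounds screened at 7.5 µM in platelet-rich plasma)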; 300,000 tested, 0.22% active; AID 1663, 2009;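 active means mean replicate score, as percent of positive control, at or above 50; inconclusive means mean below 50 but at least one replicate at or above 50; inactive means mean and every replicate below 50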
ABCB6 inh 2 = ABCB6 transporter inhibitors, primary screen, K562-ABCB6 cells, flow cytometry, MLPCN library | ATP-binding cassette sub-family B member 6 (Homo sapiens), Q9NP58 | K562-ABCB6 porphyrin accumulation, 1 h; active compounds read low | fluorescence ratio to DMSO, % at 10 µM | 360,000 tested, 0.19% active | AID 602162, 2011;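 active means fluorescence ratio to DMSO below 75%, the collection mean minus 3 SD; inconclusive means too few cells collected in the well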;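 further: signal is porphyrin accumulated inside mitochondria; 100% equals median channel fluorescence of DMSO control wells; lower ratio means ABCB6 inhibition with less porphyrin fluorescence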
VLA-4 inh = inhibition in human VLA-4 binding assay, primary screen, VLA-4 allosteric modulator project, MLPCN library, flow cytometry, VLA-4 expressing cells; Integrin alpha-4 (Homo sapiens), P13612; ligand binding flow cytometry; inhibition, % (about 7 µM as worked out from the volumes in the protocol); 330,000 tested, 0.2% active; in the data active means inhibition above about 50%
Target sequence (P13612 whole entry, looked up): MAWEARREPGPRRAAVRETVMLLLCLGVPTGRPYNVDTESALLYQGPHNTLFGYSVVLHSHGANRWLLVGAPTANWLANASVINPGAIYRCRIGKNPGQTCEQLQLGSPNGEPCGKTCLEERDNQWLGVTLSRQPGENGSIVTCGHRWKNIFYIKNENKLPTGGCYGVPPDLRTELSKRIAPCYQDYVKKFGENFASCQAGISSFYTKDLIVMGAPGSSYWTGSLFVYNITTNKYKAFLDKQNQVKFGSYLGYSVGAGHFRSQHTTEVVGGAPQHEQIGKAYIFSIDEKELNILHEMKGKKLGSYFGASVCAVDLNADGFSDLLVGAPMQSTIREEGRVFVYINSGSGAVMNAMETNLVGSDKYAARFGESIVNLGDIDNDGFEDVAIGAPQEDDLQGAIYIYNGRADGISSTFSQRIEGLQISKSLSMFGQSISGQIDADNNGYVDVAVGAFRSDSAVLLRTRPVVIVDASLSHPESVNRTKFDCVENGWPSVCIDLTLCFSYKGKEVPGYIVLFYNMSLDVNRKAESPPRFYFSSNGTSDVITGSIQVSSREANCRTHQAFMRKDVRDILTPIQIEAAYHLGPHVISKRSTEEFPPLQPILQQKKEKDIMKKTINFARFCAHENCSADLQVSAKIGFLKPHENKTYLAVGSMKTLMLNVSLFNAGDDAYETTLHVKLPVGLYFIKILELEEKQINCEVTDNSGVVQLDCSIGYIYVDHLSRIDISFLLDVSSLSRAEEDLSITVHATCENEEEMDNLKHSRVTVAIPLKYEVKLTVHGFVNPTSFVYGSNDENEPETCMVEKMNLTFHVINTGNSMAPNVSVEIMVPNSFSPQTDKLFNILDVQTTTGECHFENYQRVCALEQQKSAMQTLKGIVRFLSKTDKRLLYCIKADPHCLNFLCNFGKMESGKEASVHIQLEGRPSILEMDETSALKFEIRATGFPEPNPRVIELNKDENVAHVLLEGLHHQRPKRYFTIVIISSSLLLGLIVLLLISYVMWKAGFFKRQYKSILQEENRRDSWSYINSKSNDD
SKN-1 block = suppressors of acrylamide-induced Pgst-4::GFP reporter in worms, primary screen, SKN-1 inhibitor project, whole organism, uHTS, GFP/RFP fluorescence ratio, strain VP596 | C. elegans VP596 Pgst-4::GFP/RFP ratio, 24 h | inhibition, % at 21.8 µM | 360,000 tested, 0.49% active | AID 624304, 2012;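 active means interference check ratio from 0.5 to 1.5 plus GFP to RFP signal ratio inhibition reaching or exceeding a fixed threshold, cut at about 30% in these data, passing the limit was not always enough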
CR mimetic SO = reduction of superoxide in aged yeast, primary screen, HTS. superoxide response (% of plate mean), % at 10 µM. AID 2690, 2010. S. cerevisiae aged cells, superoxide DHE fluorescence; active compounds read low. 330,000 tested, 0.18% active;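 active means superoxide response under a set limit, about three screen SD below normal, cut at about 65% in these data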;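 further: yeast aged for seven days with compound at 30 °C before DHE staining; 100% = average MFI of all compound-treated wells on the plate with controls excluded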
Numbers without * were called inactive; ? = inconclusive; · = no result given. Sampled rows, rich in hits. Any-hit rate of the full collection: about 1.2%.

SMILES	Platelet DG rel	ABCB6 inh 2	VLA-4 inh	SKN-1 block	CR mimetic SO
O=C(Nc1nc(-c2ccccc2)cs1)c1cccs1	-1.7	87.0	4.6	63.2*	90.5
COc1ccc(N2CCN(C(=O)CN(c3ccccc3)S(=O)(=O)c3ccc(OC)cc3)CC2)cc1	1.4	91.0	-2.6	4.0	103.2
Oc1ccc2c(c1)OCC1(O)Cc3cc(O)c(O)cc3C21 (stereo unspecified)	·	123.0	·	64.6	·
Cn1c(=O)n(C)c2cc(S(=O)(=O)NCc3ccccc3)ccc21	51.7*	98.0	0.7	0.1	97.2
CC(C)(C)N1C(=O)c2ccccc2NC(=O)C1C(=O)NCCOc1ccccc1 (stereo unspecified)	·	·	·	0.5	·
CC1(C(=O)Nc2ccc3c(c2)OCCO3)CSCC(=O)N1CC(F)(F)F (stereo unspecified)	·	·	·	-4.0	·
Clc1ccccc1-c1nc(-c2ccc(Br)o2)no1	1.7	105.0	15.7	66.7*	103.7
Clc1ccc(Cn2nnc(-c3ccccc3)n2)cc1	-6.7	87.0	7.8	53.6*	96.8
COc1ccc(OC)c(CN2CCN(C(=O)c3cccc(S(=O)(=O)N(C)c4ccccc4)c3)CC2)c1	·	94.0	·	-1.9	·
COc1ccc(C2=CC(=O)C[C@H](c3ccc(Cl)cc3)C2)cc1	·	101.0	10.5	5.6	108.7
COc1ccc(Cn2cc(CN(C)C3CN(Cc4cn(Cc5ccc(OC)cc5)nn4)S(=O)(=O)C3)nn2)cc1 (stereo unspecified)	·	97.0	·	7.3	·
Clc1ccc(-c2nc(-c3ccncc3)no2)c(Cl)c1	0.1	100.0	9.9	36.5*	102.5
Cc1ccc(OCC(=O)Sc2ccc(C)cc2)cc1	7.8	100.0	-4.7	56.4*	117.2
Cc1cc2ccccc2n1CCNC(=O)C1CC1	-7.6	103.0	-3.3	46.6*	95.5
N#Cc1ccc(C2CC(OCCF)=CC(=O)O2)cc1 (stereo unspecified)	·	·	·	5.2	·
COc1ccccc1-n1cc2ccc([N+](=O)[O-])cc2n1	-7.0	102.0	20.0	4.3	76.9
COC(=O)c1c(NC(=O)CN2CCN(Cc3ccc4c(c3)OCO4)CC2)sc(C)c1C	3.2	96.0	-4.0	36.3*	115.8
O=C1C(=Cc2ccccn2)CCc2ccccc21	·	97.0	·	38.7*	·
CCCOc1ccc(N2C(=O)CC(N(CCc3ccc(OC)cc3)C(=O)c3cccc(F)c3)C2=O)cc1 (stereo unspecified)	-1.1	101.0	-2.9	35.4*	90.8
O=c1oc2ccc3ccccc3c2cc1-c1nnc(-c2ccccc2)o1	26.4	98.0	-3.4	52.1*	112.5
CC1=CC(=O)Nc2ncccc2O1	·	97.0	·	8.9	·
CS(=O)(=O)c1ncc(Cl)c(C(=O)Nc2ccc(OC(F)F)cc2)n1	17.2	85.0	26.4	-12.4	97.7
CCn1c(=O)c(C)nn2c3ccccc3nc12	5.0	98.0	8.4	34.6*	102.5
O=C(NCCO)c1cccc(-c2ccc3nncn3c2)c1	·	94.0	·	48.5*	·
CC(NC(=O)Nc1nnc(C(F)(F)F)s1)(C(F)(F)F)C(F)(F)F	8.0	97.0	7.1	32.4*	115.8
SMILES	Platelet DG rel	ABCB6 inh 2	VLA-4 inh	SKN-1 block	CR mimetic SO
COC(=O)[C@]12CCCCC=C1N(Cc1ccc(Cl)cc1Cl)C(=O)[C@H](CC(=O)NCCC(C)C)C2	·	100.0	·	14.1	·
CCCCC[C@@H]1C=C(C(=O)O)[C@H](c2ccc(Cl)c(Cl)c2)N1S(=O)(=O)c1ccc(C)cc1	·	93.0	42.4	-0.3	92.3
COc1ccccc1C(=O)Nc1nc2ccccc2s1	73.2*	95.0	0.1	5.7	105.0
CCC(=O)Nc1ccc2c(c1)OC[C@@H](C)N(Cc1ccccc1F)C[C@@H](C)[C@@H](OC)CN(C)C2=O	·	·	·	-10.2	·
Cc1ncsc1C(=O)Nc1nc2c(s1)CCCC2	61.1*	100.0	7.9	14.7	100.6
CC(C)N1CCC(C)(C(=O)Nc2ccc(Cl)c(Cl)c2)C1 (stereo unspecified)	·	99.0	·	-8.2	·
Cn1c(N/N=C/c2ccccc2)nc2sc3c(c2c1=O)CCC3	-8.6	102.0	3.6	48.2*	101.6
CCC(c1nnnn1CCOC)N1CCN(C(=O)c2ccco2)CC1 (stereo unspecified)	0.6	96.0	23.5	-19.3	87.0
O=c1cc(-c2ccccc2)nc2cc(-c3ccco3)[nH]n12	-7.4	99.0	0.5	21.6	63.0*
O=C1c2ccccc2C(=O)c2c(NCCCN(CCO)CCO)cccc21	3.0	148.0	·	40.7*	·
O=C(O)c1ccc(-c2cccc(-c3nn4c(=O)cc(N5CCNCC5)nc4s3)c2)cc1	·	95.0	·	1.4	·
Cc1c(C(=O)/C=C/c2cccs2)oc2ccc(F)cc12	2.9	97.0	4.5	51.6*	97.5
CN1CCC(N(C)CC(=O)Nc2ccccc2N2CCOCC2)CC1	·	106.0	-1.1	39.5*	94.5
O=C1NC(=O)C2(CCC(C(=O)O)C2)N1 (stereo unspecified)	49.7*	96.0	13.3	13.7	126.6
Cc1ccn2cc(-c3ccc(Br)cc3)nc2c1	32.0	96.0	0.0	7.6	104.4
Cc1nc2sccn2c(=O)c1S(=O)(=O)NCc1ccccc1Cl	-12.6	95.0	-0.3	1.0	89.2
CSc1ccccc1C(=O)NCCOc1cccc(C)c1	-2.2	96.0	-19.2	40.0*	99.7
CN(Cc1ccccc1)C(=O)c1cc(=O)[nH]c2ccccc12	-1.1	109.0	6.7	6.6	84.5
COc1ccc(C(=O)Nc2ccc3[nH]ccc3c2)cc1	57.8*	102.0	18.0	12.6	99.7
C=CCN1C(=O)/C(=C2/Sc3ccccc3N2C)SC1=Nc1c(C)n[nH]c1C	52.6*	98.0	-15.4	-18.1	106.7
Cc1ccc(-c2nc(N/N=C/c3cccnc3)c3ccccc3n2)cc1	63.8*	94.0	-15.2	12.6	98.3
Cc1nnc(-c2cccc(Br)c2)c2cn(-c3cccc(Br)c3)nc12	-3.3	97.0	-21.7	35.5*	80.5
COc1ccc(OC)c(N/C(C)=C/C(=O)c2ccccc2)c1	-2.1	97.0	-5.0	-3.6	98.0
COc1ccc(C2Nc3ccccc3C(=O)N2Cc2ccco2)cc1COc1ccc(F)cc1 (stereo unspecified)	9.2	93.0	-2.7	42.6*	78.4
CN1[C@@H](Cc2ccccc2)COc2cc(N3CCSCC3)ccc2S1(=O)=O	·	96.0	·	-6.8	·
COc1cc2sc3ccc(C#CC4(O)CCCCC4)cc3c(=O)c2cc1OC	56.0*	93.0	3.0	0.7	103.0
Cc1ccc(S(=O)(=O)/C=C2\OCc3ccccc32)cc1	·	·	·	-3.0	·
CCn1nnnc1NC(=O)c1cc(Cl)c(OC)c(Cl)c1	·	102.0	51.9*	-8.0	109.2

Assay outcomes deposited in PubChem by several laboratories.
